From PubChem BioAssay
CCHF vOTU inh – blocks the CCHF virus ovarian tumor domain protease | actives 0.55% (n = 370,000) | CCHFV vOTU protease, Pep-AMC fluorescence | inhibition, % at 11.5 µM | AID 651958; in the data active means inhibition above about 30%; further: 0% = vehicle wells with enzyme and 100% = no enzyme wells
RN4220 kill – kills Staphylococcus aureus RN4220. inhibition, % (concentration not given with the values). AID 1259311. actives 0.33% (n = 330,000). S. aureus RN4220 growth, OD600, 16 h; in the data active means inhibition above about 85%;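 further: plate controls were untreated cells for no effect and reference antibiotic for full effect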
BJeLR lethal – BJeLR cell viability loss | BJeLR (HRASV12) viability, CellTiter-Glo ATP luminescence, 48 h | inhibition, % (concentration not given with the values) | actives 0.17% (n = 300,000) | AID 1554; in the data active means inhibition above about 50%; inconclusive means no clear call, values can overlap the other calls
Sa ugtP lethal – kills S. aureus RN4220 lacking UgtP; S. aureus RN4220 ugtP deletion, OD600 growth, 16 h; growth inhibition, % (no concentration beside the values); actives 0.54% (n = 330,000); in the data active means growth inhibition above about 68%;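 further: plate controls were untreated wells for no effect and antibiotic for full effect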
PfHsp40 rescue – compounds rescuing yeast from Plasmodium falciparum HSP40 toxicity; S. cerevisiae expressing PfHsp40, growth rescue, ATP luminescence; growth rescue, % at 12.5 µM; actives 0.68% (n = 340,000); in the data active means growth rescue above about 28%, passing the limit was not always enough; inconclusive means no clear call, values can overlap the other calls;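 further: yeast W303a lacking pdr1 and pdr3 grown in galactose medium; growth measured after three days at 30 °C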
Active calls of the source: *; ? = inconclusive; · = not tested or not shown. In the library only some 1.6% were active in any assay of this set; here they are far more common.

SMILES | CCHF vOTU inh | RN4220 kill | BJeLR lethal | Sa ugtP lethal | PfHsp40 rescue
CC(/C=C/c1ccco1)=NNC(=O)C1COc2ccccc2O1 (stereo not drawn) | · | -5 | · | 17 | ·
COCCCNc1oc(-c2ccccc2OC)nc1C#N | -111 | 6 | 5 | 12 | 1
Cc1cc(N=CN(C)C)on1 | · | 4 | · | 1 | ·
CCCc1nnc(NC(=O)c2c(O)c3cccc4c3n(c2=O)CC4)s1 | · | 101* | -3 | 100* | ·
COC(=O)c1[nH]c2cccc(OC)c2c1NC(=O)CN1CCOCC1 | -15 | -9 | -2 | -8 | 52*
COc1ccc2nc(NC(=O)CCn3cccc3)sc2c1 | -3 | -1 | -3 | 4 | 5
COc1ccc(N=N/C(=C\O)C(=O)c2cccs2)cc1 | 5 | 5 | 5 | 18 | 478*
Cc1ccc(C)c(N2CCN(C(=O)CCc3nc(-c4ccccc4Cl)no3)CC2)c1 | 3 | 0 | · | -1 | 4
Cc1c(CCOC(=O)C23CC4(C)CC(C)(CC(C)(C4)C2)C3)sc[n+]1CC(=O)c1ccccc1 | 18 | 98* | 6 | 100* | 0
O=C(Cc1ccc([N+](=O)[O-])cc1)N/N=C/c1ccc([N+](=O)[O-])o1 | 12 | · | 55* | · | 0
COc1ccc([N+]([O-])=Cc2ccoc2)cc1 | · | 3 | · | 1 | ·
COc1ccc2[nH]c(=O)c(CN(Cc3cccs3)S(=O)(=O)c3cccc4nsnc34)cc2c1 | -18 | 8 | 52* | -10 | 0
Cc1cccc(CCNC(=O)CN(C)S(=O)(=O)c2cnc[nH]2)c1 | -15 | 1 | -2 | 0 | 70*
Nc1nn2cc(-c3ccc(Br)cc3)nc2c2ccccc12 | -70 | · | 10 | · | 91*
CC(=O)N1CC(=O)Nc2ccc(Br)cc2C1c1ccc(F)cc1 (stereo not drawn) | -1 | 2 | -7 | 10 | 85*
Cc1occc1C(=O)NC(C)C12CC3CC(CC(C3)C1)C2 (stereo not drawn) | 6 | 2 | -5 | -1 | 105*
Cc1c(Cl)cccc1NC(=S)NCCC(c1ccccc1)c1ccccc1 | 5 | -9 | -5 | 17 | 54*
CC1CN(C(C)CO)C(=O)Cc2cc(NS(=O)(=O)c3cccs3)ccc2OC1CN(C)S(=O)(=O)c1cn(C)cn1 (stereo not drawn) | · | 2 | · | 5 | ·
CCC1=Nc2cc(C(=O)NCc3ccco3)ccc2Sc2ccc(C)cc21 | 14 | 0 | 62* | -5 | 2
O=C(O)C=Cc1ccc(S(=O)(=O)NCc2ccco2)cc1 | · | 3 | · | 5 | ·
CCOC1OC(C(=O)Nc2ccccc2)=CC(c2ccc(Br)cc2)C1CCCO (stereo not drawn) | · | -6 | · | -3 | ·
CCOC(=O)C1C(=O)CC(C)(O)C(C(=O)OCC)C1c1cccc(OC(F)(F)C(F)F)c1 (stereo not drawn) | 4 | 24 | 7 | 0 | 1
COc1cc(C=NNC(=O)c2cccc(C)c2)ccc1OCC(=O)Nc1ccccc1 | · | 6 | · | 2 | ·
COc1ccc(OCC(=O)Nc2nc3c(s2)CCCC3)cc1 | -17 | 2 | 1 | -12 | 8
COc1cc(S(=O)(=O)NC2CCCCC2)ccc1F | -1 | 1 | -12 | -1 | 4
SMILES | CCHF vOTU inh | RN4220 kill | BJeLR lethal | Sa ugtP lethal | PfHsp40 rescue
CC1C(=NO)CC(c2ccco2)NC1c1ccco1 (stereo not drawn) | · | 3 | · | 2 | ·
Cc1ccc(S(=O)(=O)N2[C@@H](c3cccc(Cl)c3)C(C(=O)O)=CC[C@H]2c2cccc(Cl)c2)cc1 | 2 | · | · | · | 12
CCN1C(=O)C2C(c3ccc(-c4ccc(C(C)=O)cc4)c(OC)c3)N3CCC[C@@]3(C(=O)OC)C2C1=O (stereo partly drawn) | · | 9 | · | -1 | ·
Cc1ccc(S(=O)(=O)NC(C)CCc2ccccc2)cc1 (stereo not drawn) | 31* | 4 | -10 | -4 | 0
O=C(NN=Cc1cccnc1)c1ccc(F)cc1 | · | 3 | · | 10 | ·
ON=Cc1cc(Br)ccc1OCc1ccccc1F | · | 6 | · | 87* | ·
CCCCCCCC(=O)NNC(=O)c1c(O)c2ccccc2n(CCC)c1=O | 9 | 98* | -2 | 78 | 3
C=CCOC(=O)c1[nH]c2c(c1C)C(=O)CC(c1ccco1)C2 (stereo not drawn) | · | 6 | 37 | 9 | ·
C(=NNc1ccc2ccccc2n1)c1ccc2c(c1)OCCO2 | · | 2 | · | 5 | ·
COc1ccc(NC(=O)CON=C2CCCc3nonc32)cc1 | · | 2 | · | -1 | ·
CCOC(=O)C(O)(NC(=O)c1cccnc1)C(F)(F)F (stereo not drawn) | -6 | 84* | · | 58 | -1
CCc1ccc(/C=C2\SC(=S)N(CCCC(=O)Nc3cc(C)on3)C2=O)cc1 | -6 | · | · | · | ·
CCCCn1c(=O)c(C(=O)Nc2ccccc2S(N)(=O)=O)c(O)c2ccccc21 | 9 | 93* | 6 | 61 | 1
O=C1C(Br)=Cc2cccc3cccc1c23 | -2 | 83 | 1 | 92* | 3
O=C(c1ccc([N+](=O)[O-])o1)N1CCN(Cc2ccccc2)CC1 | -2 | -1 | -7 | 1 | -1
O=C(c1ccc(CS(=O)Cc2ccc(Cl)cc2)o1)N1CCN(c2ccccc2)CC1 (stereo not drawn) | 1 | -6 | -14 | 94* | 0
O=C(CSc1ccccn1)Nc1nonc1[N+](=O)[O-] | 17 | 40 | 23 | 86* | -1
O=C(CCC(=O)Nc1ccc(Cl)cc1Cl)NN=Cc1ccc([N+](=O)[O-])o1 | · | 96* | · | 100* | ·
Brc1ccc(-c2nc(NN=Cc3cccnc3)c3ccccc3n2)cc1 | · | 42 | · | 41 | ·
O=C(Nc1nnc(C2CC2)s1)C1COc2ccccc2O1 (stereo not drawn) | -10 | 0 | 4 | -9 | -1
O=C(Nc1nnc(C(F)(F)F)s1)C1COc2ccccc2O1 (stereo not drawn) | 1 | 91 | 4 | 88* | 1
O=C(O)c1ccc(NC2=CC(=NS(=O)(=O)c3ccccc3)c3ccccc3C2=O)cc1 | · | 11 | · | 2 | ·
COC(=O)C1=C(C)NC(C)=C(C(=O)OC)C1c1ccccc1[N+](=O)[O-] | 0 | · | -11 | · | 37*
COc1ccccc1NC(=O)C(=NO)C(C)=NO | · | 6 | · | 16 | ·
O=C(c1ccc(Cl)c(Cl)c1)N1CCN(c2ccccn2)CC1 | 5 | 2 | -1 | 7 | 1
O=C(O)c1cccc(NC2=C(Cl)C(=O)c3ccccc3C2=O)c1 | 26 | 15 | -3 | 12 | 1
